High-throughput results as filed in PubChem BioAssay.
NPC1 promoter act – activates the NPC1 promoter; Huh7 NPC1 promoter luciferase reporter, 24 h; Potency, µM (top dose mostly 9.22 µM), without a hit: at the highest dose activation, actives largely listed as activators; 2.4% of 320,000 active; further: % of control where 0% means no effect; nearly all actives have a fitted effect of over 60% in size
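In 1536-well qHTS, Huh7 cells harboring an NPC1 promoter–luciferase construct received compound for 24 h; activation was quantified by luminescence following luciferase reagent addition.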
ELG1 genotox – inducers of genotoxicity in HEK293T ELG1-luciferase cells. 1.3% of 330,000 active. AID 504466. Potency, µM (titrated, usually from 46 µM), without a hit: at the highest dose activity change, positive = activation, hits mostly activators. HEK293T ELG1-luciferase reporter, luminescence, 16 h; further: % of control where 0% means no effect; nearly all actives have a fitted effect of over 60% in size
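Genotoxicity was scored as increased ELG1-luciferase reporter signal, measured by ONE-Glo luminescence (30 min, room temperature). Compound or vehicle exposure of the HEK293T reporter cells lasted 16 hr at 37°C.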
SMN2 splice enh – enhancers of SMN2 splice variant expression; Potency, µM (top dose mostly 46.1 µM), inactives show top-dose activity change, positive = activation, actives largely listed as activators; HEK293 SMN2-luciferase splicing reporter, luminescence, 30-36 h; AID 1458; 2.8% of 210,000 active; further: % of control where 0% means no effect; nearly all actives have a fitted effect of over 55% in size
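qHTS luciferase splicing reporter: luminescence rises when SMN2 exon 7 is included in transfected HEK293 cells. Compound exposure lasted 30-36 h at 37C, with 4.5 mM final sodium butyrate as control, followed by a ONE-Glo read.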
FLuc modulator – inhibits or activates purified firefly luciferase, miR-21 counter-screen; Potency, µM (highest dose often 57.5 µM), inactives show at the top dose activity change, negative = inhibition, actives largely listed as inhibitors; 6.9% of 360,000 active; P08659; purified FLuc, Km substrates, luminescence inhibition; AID 588342;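 further: plate controls were vehicle for no effect and reference inhibitor for full effect; nearly all actives have a fitted effect of over 55% in size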
Target sequence (P08659 whole entry, looked up): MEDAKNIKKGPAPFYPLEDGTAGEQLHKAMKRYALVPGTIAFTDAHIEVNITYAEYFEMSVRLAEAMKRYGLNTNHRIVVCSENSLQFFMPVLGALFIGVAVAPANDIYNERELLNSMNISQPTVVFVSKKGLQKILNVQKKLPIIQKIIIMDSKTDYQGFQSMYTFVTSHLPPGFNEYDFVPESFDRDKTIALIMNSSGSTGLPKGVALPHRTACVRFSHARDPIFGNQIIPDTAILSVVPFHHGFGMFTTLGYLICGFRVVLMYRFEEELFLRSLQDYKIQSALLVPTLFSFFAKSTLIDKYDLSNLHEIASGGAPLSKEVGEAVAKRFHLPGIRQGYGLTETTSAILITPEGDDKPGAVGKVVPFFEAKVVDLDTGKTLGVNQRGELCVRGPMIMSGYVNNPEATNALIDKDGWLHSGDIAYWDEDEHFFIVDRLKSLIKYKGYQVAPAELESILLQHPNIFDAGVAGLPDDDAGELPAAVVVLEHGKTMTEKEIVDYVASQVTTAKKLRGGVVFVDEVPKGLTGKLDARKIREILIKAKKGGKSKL
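Purified P. pyralis luciferase, 10 nM final, with Km-level 10 uM D-luciferin and 10 uM ATP in 50 mM Tris acetate pH 7.5, 10 mM Mg acetate, 0.01% Tween-20, 0.05% BSA; 6-point qHTS titration about 60 µM downward; luminescence read.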
ELG1 repair inh – blocks ELG1-dependent DNA repair in HEK293T cells. HEK293T ELG1-luciferase reporter, luminescence, 16 h; DNA damage induced by 5-fluorouridine. Potency, µM (top dose mostly 46.1 µM), inactives show at the top dose activity change, negative = inhibition, usual class: inhibitors. 2.3% of 330,000 active; further: on the % scale 0 is the no-effect control and ±100 the full control effect; nearly all actives have a fitted effect of over 55% in size
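In this reporter screen, reduction of luminescence relative to DMSO vehicle indicated activity. Compounds and 5-fluorouridine were added together to 2,000 cells per well, incubated for 16 hr at 37 °C, then developed with ONE-Glo.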
Rab9 prom act – activates the Rab9 promoter. 2.8% of 320,000 active. Huh7 Rab9 promoter-luciferase reporter, luminescence, 24 h. Potency, µM (doses to about 9.22 µM), for inactives: at the top dose activation, negative = inhibition, most hits filed as activators; further: % of control where 0% means no effect; nearly all actives have a fitted effect of over 60% in size
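Luminescence from Amplite-detected luciferase (10 minutes, ambient) reports Rab9 promoter activation. Before that, stable Rab9-luciferase Huh7 cells (1500/well, reduced-serum OP-MEM I plus 10% FBS) were exposed to compound for 24 hours at 37C.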
* marks the source's active call; other numbers are inactive results; ? = inconclusive; nt = no result shown; [ ] = dose if it differs, or a comment. Sampled rows, rich in hits. Any-hit rate of the full collection: about 9.3%. The call rests on the fitted dose curve; in most records, active means well fitted curve in the direction sought with a large enough effect; inconclusive means small, poorly fitted or top-dose-only effect, or another doubt; inactive means no such curve, though single readings can be large; an effect the other way counts as inactive or inconclusive. Potency means the concentration at half of the fitted maximal effect.

SMILES	NPC1 promoter act	ELG1 genotox	SMN2 splice enh	FLuc modulator	ELG1 repair inh	Rab9 prom act
Cc1cc(C(=O)NNC(=O)/C=C/c2ccco2)c(C)o1	-4%	1%	nt	-2%	5%	-1%
Cc1nc(NC(=O)c2cnccn2)ccc1Br	2.8µM*	?	nt	8.5µM*	?	2µM*
Cc1ccc(CC(=O)Nc2ccc(C(=O)N3CCCCC3)cc2)cc1	7%	-5%	nt	3%	0%	1%
COc1ccc(/C(=N\Nc2ccccc2C(=O)O)c2ccccc2)cc1	17%	12%	-31%	9.5µM*	?	26%
COc1cccc(/C=N/Nc2nc(Nc3ccc([N+](=O)[O-])cc3)nc(N3CCCC3)n2)c1O	-22%	-17%	-53%	-12%	6.5µM*	-13%
Cc1ccc(C)c(OCCn2cc(/C=C(/C#N)C(=O)NCC3CCCO3)c3ccccc32)c1 (configuration not stated)	-7%	-7%	-23%	-2%	15µM*	-6%
CC(=O)Nc1cccc(-c2nnc(-c3ccccc3)o2)c1	3.5µM*	8.2µM*	13µM*	12µM*	?	3.5µM*
CN1CCN(c2ccc(C(=O)c3ccc(F)cc3)cc2)CC1	?	13µM*	?	11µM*	?	3.2µM*
CCOC(=O)c1sc(=NC(=O)c2c(F)cccc2F)n(C)c1C	23%	?	nt	-22%	?	?
Cc1ccc(/C=C/C(=O)Nc2ccccc2C(N)=O)o1	nt	nt	11µM*	9.5µM*	nt	nt
C=CCOc1ccc(/C=C2\SC(=Nc3cccnc3)NC2=O)cc1	-3%	9%	nt	7.6µM*	?	1%
Nc1cc(-c2ccc(Cl)cc2)nn1-c1ccccc1	3.2µM*	?	14µM*	6µM*	?	3.2µM*
CCOc1ccc(-c2c(C(=O)N/N=C/c3cccc(Br)c3)nnn2-c2nonc2N)cc1	4%	?	nt	0%	?	-6%
CC[C@H](C)[C@@H](NC(=O)O[C@@H]1Cc2cc(OC)ccc2O[C@H]1c1cccc(OC)c1)C(=O)OC	nt	nt	-2%	nt	nt	nt
O=[N+]([O-])c1cccc(-c2nnc(-c3ccccc3F)o2)c1	2.5µM*	?	nt	12µM*	?	2µM*
CC(C)c1nc(SCC(=O)Nc2cccc3ccccc23)n[nH]1	nt	-1%	nt	nt	-9%	nt
Cc1ccc(OCC(=O)N/N=C2\CCOc3c(C)cccc32)cc1	6%	-3%	-13%	?	7%	-2%
O=C(NCCc1ccccc1)c1ccccc1F	0.63µM*	?	nt	?	?	0.28µM*
Cc1ccccc1NC(=O)c1cccc(S(=O)(=O)N2CCCCC2)c1	0%	-7%	nt	0%	2%	12%
CCC(NC(=O)Nc1nnc(C(F)(F)F)s1)(C(F)(F)F)C(F)(F)F	-42%	-11%	-44%	-6%	23µM*	-45%
CCOc1cccc2sc(NN)nc12	-2%	7%	-18%	?	-8%	-3%
Brc1ccccc1-c1nc2c3ccccc3ncn2n1	?	13%	nt	?	?	3.2µM*
Cc1ccccc1N=C1Nc2ccccc2CS1	1.4µM*	?	13µM*	4.8µM*	?	0.63µM*
Cc1[nH]n(-c2ccccc2)c(=O)c1/C=N/NC(=O)c1cccc([N+](=O)[O-])c1	-20%	-5%	-70%	8.5µM*	0%	-14%
CC1CCN(C(=O)CSCC(=O)Nc2nc(-c3cccs3)cs2)CC1	13%	10%	?	?	?	16%
Cc1ccc(N2CCN(c3ccc(NCc4nc5ccccc5n4C)cc3)CC2)cc1	0%	0%	-25%	-19%	-1%	2%
CCN(CC(=O)Nc1ccccc1C(F)(F)F)C(=O)CN1C(=O)NC(C)(c2ccccc2)C1=O (configuration not stated)	0%	1%	nt	3%	13%	0%
CC(=O)Nc1ccc(NC(=O)CSc2ccc(-c3ccc4c(c3)OCO4)nn2)cc1	26%	?	?	-19%	?	24%
